This excerpt belongs to a sample that is enriched for hits.
Methyltransferases = Primary Screen for Target Class Profiling of Small Molecule Inhibitors of Methyltransferases. 25,000 compounds, 3.9% hits. purified enzyme, MTase-Glo SAH luminescence; hits give low values. AID 1745853, 2022. calls only at 40 µM; call rule not given here
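Each enzyme was assayed with SAM and its substrate. SAH formation detected by MTase-Glo luminescence; single-point 40 uM screen[…].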
Active calls of the source: *; i = inactive; + = active, no number; ! = not confirmed by another sample. On the % scale 0 is the no-effect control and ±100 the full control effect.

SMILES	Methyltransferases
COc1ccccc1CNC(=O)C1(C)Cn2nc(-c3ccccc3)cc2C(=O)N1c1ccc(Cl)cc1C (stereo not given)	i
CC1CCCN1C(=O)c1cc(-c2ccc(C(F)(F)F)cc2)nc2c1cnn2C (stereo not given)	i
Cc1cccc(CNC(=O)Cn2ccc3cc(S(=O)(=O)N4CCCCC4)ccc32)c1	i
O=C(O)c1cc(-c2c(-c3ccccc3)nn3ccccc23)n[nH]c1=O	i
CC(C)=CCC/C(C)=C/CO[C@@H]1O[C@H](CO)[C@@H](O)[C@H](O)[C@H]1O	i
Cc1nc(N=Nc2cc(S(=O)(=O)O)c3cc([N+](=O)[O-])cc(S(=O)(=O)O)c3c2)c(COP(=O)(O)O)c(C=O)c1O	+
O=S(=O)(c1ccccc1)c1nnn2c1nc(N1CCN(c3ccc(F)cc3)CC1)c1ccccc12	i
COC(=O)c1ncn2c1C(=O)N(Cc1ccc(OC)c(OC)c1)C(C)(C(=O)NC1CCCC1)C2 (stereo not given)	i
CCN1C(=O)c2cc(C(=O)NCc3cccc(OC)c3)nn2CC1(C)C(=O)NC1CCCC1 (stereo not given)	i
CC(C)CNC(=O)c1ccc2c(=O)n(C(C)C)c3nn(Cc4ccc(N5CCCC5=O)cc4)c(=O)n3c2c1	i
COc1cccc(-c2ccc(NC(=O)C3=C(C(=O)O)CCC3)c(F)c2)c1	i
CCCn1c(=O)c2ccc(C(=O)NC3CCCCC3)cc2n2c(=O)n(CC(=O)c3ccc(C)cc3)nc12	i
COc1cc(O)cc(/C=C/c2ccc(O[C@@H]3O[C@H](CO)[C@@H](O)[C@H](O)[C@H]3O)cc2)c1	i
CC1(C(=O)NC2CCCC2)Cn2c(ccc2-c2ccco2)C(=O)N1Cc1ccc(Cl)cc1 (stereo not given)	i
Cc1c(C)n(Cc2ccc(-c3ccccc3C(=O)O)cc2)c2ccc(C(=O)N[C@@H](C)c3ccc([N+](=O)[O-])cc3)cc12	+
COCCCNC(=O)C1(C)Cn2nc(-c3ccccc3)cc2C(=O)N1c1cccc(SC)c1 (stereo not given)	i
CC(C)c1ccc(CC(=O)N2CCCc3ncc(C(=O)NCCc4c[nH]c5ccccc45)cc32)cc1	i
CCN1C(=O)c2cc(C(=O)N3CCN(c4cc(C)ccc4C)CC3)nn2CC1(C)C(=O)NC1CCCC1 (stereo not given)	i
CCc1nc2c(=O)n(CC(=O)N3CCN(c4cccc(C)c4C)CC3)nc(C)c2s1	i
COc1cc(/C=C/C(=O)O[C@H]2[C@H](OC(=O)/C=C/c3cc(OC)c(O)c(OC)c3)O[C@H](CO[C@@H]3O[C@H](CO)[C@@H](O)[C@H](O)[C@H]3O)[C@@H](O)[C@@H]2O)ccc1O	+
COc1ccc(N2CCN(CCNS(=O)(=O)c3ccc4[nH]c(=O)[nH]c4c3)CC2)cc1	i
CN1C(=O)c2cc(NC(=O)c3ccc(Cl)cc3)ccc2N2CCN=C12	i
CC12CCC3C1C(c1c(cc(O)c(C(=O)c4ccccc4)c1O)O2)C3(C)C (stereo not given)	+
CCOC(=O)c1c(C)c2n(c1C)CC(C)(C(=O)NC1CCCCCC1)N(Cc1ccc(Cl)cc1)C2=O (stereo not given)	i
O=c1c2ccccc2n2c(=O)n(Cc3ccccc3Cl)nc2n1CCc1ccccc1	i
SMILES	Methyltransferases
C=CCn1c(=O)c2ccc(C(=O)NC(C)CC)cc2n2c(=O)n(CC(=O)Nc3ccccc3C)nc12 (stereo not given)	i
Cc1ccccc1NC(=O)Cn1nc2n(C)c(=O)c3ccc(C(=O)NC4CCCCC4)cc3n2c1=O	i
CNC1CCC(N(Cc2cccc(-c3ccncc3)c2)C(=O)c2sc3c(F)ccc(F)c3c2Cl)CC1 (stereo not given)	+!
CN1CCN(CCCN2c3ccccc3Sc3ccc(Cl)cc32)CC1	i
COc1ccc(NS(=O)(=O)c2cc3c(cc2C)n(C)c(=O)n3C)cc1OC	i
CCOCCCNC(=O)C1(C)Cn2c(ccc2-c2ccco2)C(=O)N1c1ccc(OC)cc1 (stereo not given)	i
Cc1ccccc1CN1C(=O)c2cc(-c3ccco3)nn2CC1(C)C(=O)NC1CCCCCC1 (stereo not given)	i
COc1ccc(C(=O)Cn2nc3n(Cc4ccc(C)cc4)c(=O)c4ccccc4n3c2=O)cc1OC	i
CC(=O)OC/C=C(\C)C(CC1C(C)=C(OC(C)=O)C(=O)C2C(C)(C)C(O)CCC12C)OC(C)=O (stereo not given)	+
CCc1cc(Nc2nccc(-c3c(-c4ccc(OC)c(C(=O)Nc5c(F)cccc5F)c4)nc4ccccn34)n2)c(OC)cc1N1CCC(N2CCN(S(C)(=O)=O)CC2)CC1	+
O=C(CCc1nnc2n(Cc3ccccc3)c(=O)c3ccccc3n12)NCc1ccc(F)cc1	i
C=C1[C@H]2[C@H](O[C@@H]3O[C@H](COC(=O)/C=C/c4cc(OC)c(O)c(OC)c4)[C@@H](O)[C@H](O)[C@H]3O)OC=C(C(=O)O)[C@H]2C[C@@H]1O	+
O=C(N[C@H](c1ccccc1)C1CC(O)C1)c1ccc(-n2cccn2)cc1 (stereo not given in full)	i
CC1(C(=O)NC2CCCCCC2)Cn2c(cc3occc32)C(=O)N1Cc1ccccc1 (stereo not given)	i
Cc1cc2c(cc3n2CC(C)(C(=O)NC2CCCCCC2)N(c2cccc(Cl)c2C)C3=O)o1 (stereo not given)	i
O=C(c1ccccc1)N1CCCC2(CC(c3ccccc3)=NO2)C1 (stereo not given)	i
CC1(C(=O)NCc2ccccc2)Cn2c(nc3ccccc32)C(=O)N1Cc1ccc(Cl)cc1 (stereo not given)	i
COc1ccc(-c2nc(-c3ccc(S(=O)(=O)N4CCCCC4)cc3)no2)cc1	i
C=C1C(=O)OC[C@@H]1C/C=C(\C)CC1CC(C)C(=O)O1 (stereo not given in full)	+
Cc1ccccc1CSc1nnc2n(CCCOC(C)C)c(=O)c3cc(Cl)ccc3n12	i
Cc1c(NC(=O)c2ccc(C(C)(C)C)cc2)cccc1-c1cn(C)c(=O)c(Nc2ccc(C(=O)N3CCOCC3)cc2)n1	i
O=S(=O)(c1cc(F)ccc1F)N1CCC(n2cc(CCCO)nn2)CC1	i
COc1cccc(N2C(=O)NC(=NC3CCCCC3)C23CCN(CC2CC2)C3)c1 (stereo not given)	i
CC(C)(C[C@@](O)(Cc1cc2ccncc2[nH]1)C(F)(F)F)c1cc(F)ccc1O	+
CC1=CC(=O)CC(C)(C)C1(O)CCC(C)O (stereo not given)	+
SMILES	Methyltransferases
COc1ccc(CN2C(=O)c3ccc(-c4ccco4)n3CC2(C)C(=O)NC2CCCC2)cc1 (stereo not given)	i
CCN1C(=O)c2cc(C(=O)NCCc3ccc(Cl)cc3)nn2CC1(C)C(=O)NC1CCCC1 (stereo not given)	i
COCCN1C(=O)c2cc3sccc3n2CC1(C)C(=O)NC1CCCCC1C (stereo not given)	i
C/C=C/c1ccc2c(c1)[C@@H](C)[C@H](c1ccc(O)cc1)O2	+
CC(C)(O)c1ccccc1CC[C@@H](SCC1(CC(=O)O)CC1)c1cccc(/C=C/c2ccc3ccc(Cl)cc3n2)c1	+
CCOc1ccccc1CNC(=O)Cn1ccc2cc(S(=O)(=O)N3CCCCC3)ccc21	i
Cc1ccc(N2C(=O)c3cc4occc4n3CC2(C)C(=O)NC2CCCCCCC2)cc1C (stereo not given)	i
CC1(O)CC(O)C2C(C(=O)O)=COC(OC3OC(CO)C(O)C(O)C3OC(=O)/C=C/c3ccc(O)cc3)C21 (stereo not given)	i
CCCn1c(=O)c2cc(F)ccc2n2c(SCC(=O)Nc3ccc(Cl)cc3)nnc12	i
Cc1ccc(N2C(=O)c3ccc(-c4ccco4)n3CC2(C)C(=O)NC2CCCC2)cc1Cl (stereo not given)	i

Screening results from PubChem.
